Unmarked numbers belong to inactive results. Results filed as inconclusive are left out. Entries that show only a call come without a potency. Activity calls are given as the source filed them. Unless noted, calls come from the whole dose curve; as a rule, active = well fitted curve in the direction sought with a large enough effect in the repeat runs; inconclusive = weak or mixed curves; inactive = no such curve, though single readings can be large; an effect the other way counts as inactive or inconclusive.
What was measured:
[1] = A CellTox Green Cytotoxicity Assay to monitor cytotoxicity in HEK293 cells - 32 hour (AID 1224881); note: nearly all actives have a fitted effect of over 40% in size; note: potency is the fitted concentration of half-maximal effect
Method in brief: (§1)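 Cytotoxicity was tracked continuously in HEK293 cells by a DNA-binding dye excluded from viable cells. Compounds were transferred in DMSO 5 h after seeding; fluorescence was recorded at intervals up to 40 h.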

[2] = A CellTox Green Cytotoxicity Assay to monitor cytotoxicity in HepG2 cells - 32 hour (AID 1224883); note: nearly all actives have a fitted effect of over 50% in size; note: potency is the fitted concentration of half-maximal effect
Method in brief: (§2)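 Real-time, homogeneous cytotoxicity readout: dead-cell DNA staining by CellTox Green in HepG2 monolayers, fluorescence measured at timed intervals up to 40 h of continuous compound exposure.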

[3] = A CellTox Green Cytotoxicity Assay to monitor cytotoxicity in HEK293 cells - 8 hour (AID 1224884); note: nearly all actives have a fitted effect of over 35% in size
Method in brief: as §1

[4] = qHTS RealTime-Glo MT Cell Viability Assay in HepG2 cells - 16 hour (AID 1224885); note: nearly all actives have a fitted effect of over 50% in size; note: potency is the fitted concentration of half-maximal effect
Method in brief: (§3)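 Real-time, nonlytic viability: 600 HepG2 cells/well mixed with NanoLuc enzyme plus prosubstrate; 5 h settle, compound (DMSO) added by pintool; luminescence monitored over 40 h at 37 C.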

[5] = qHTS RealTime-Glo MT Cell Viability Assay in HEK293 cells - 24 hour (AID 1224886); note: nearly all actives have a fitted effect of over 50% in size; note: potency is the fitted concentration of half-maximal effect
Method in brief: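 Cells + reagent dispensed (600 cells/well, HEK293) → 5 h at 37 C/5% CO2 → 23 nL compound in DMSO pinned → 40 h at 37 C → luminescence read at 0, 8, 16, 24, 32, 40 h.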

[6] = qHTS RealTime-Glo MT Cell Viability Assay in HEK293 cells - 8 hour (AID 1224887); note: nearly all actives have a fitted effect of over 50% in size; note: potency is the fitted concentration of half-maximal effect
Method in brief: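 Nonlytic bioluminescent viability monitoring. HEK293 at 600 cells/well with reagent; 5 h settle; compound transfer by pintool; plates held at 37 C and read at set time points.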

[7] = A CellTox Green Cytotoxicity Assay to monitor cytotoxicity in HEK293 cells - 16 hour (AID 1224888); note: nearly all actives have a fitted effect of over 35% in size; note: potency is the fitted concentration of half-maximal effect
Method in brief: as §1

[8] = qHTS RealTime-Glo MT Cell Viability Assay in HepG2 cells - 0 hour (AID 1224889); note: nearly all actives have a fitted effect of over 50% in size
Method in brief: as §3

[9] = A CellTox Green Cytotoxicity Assay to monitor cytotoxicity in HepG2 cells - 8 hour (AID 1224890); note: nearly all actives have a fitted effect of over 45% in size
Method in brief: as §2

[10] = qHTS assay to identify small molecule antagonists of the estrogen receptor alpha (ER-alpha) signaling pathway using the BG1 cell line in the presence of 0.1 nM 17-beta-estradiol - cell viability counter screen (AID 1259241); note: nearly all actives have a fitted effect of over 40% in size; note: potency is the fitted concentration of half-maximal effect
Method in brief: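 Viability in VM7Luc4E2 cells after 22 hr compound exposure under 0.1 nM 17beta-estradiol stimulation, by CellTiter-Fluor.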

[11] = qHTS assay to identify small molecule antagonists of the androgen receptor (AR) signaling pathway using the MDA cell line in the presence of 0.5 nM R1881 - cell viability counter screen (AID 1259242); note: nearly all actives have a fitted effect of over 45% in size
Method in brief: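 Cytotoxicity toward MDA-kb2 cells is measured by CellTiter-Fluor live-cell protease fluorescence after 16 hr compound exposure at 37C in the presence of 0.5 nM R1881 stimulator.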

[12] = qHTS assay to identify small molecule phospholipidosis (PLD) inducers (AID 1259344; active = well fitted curve in the direction sought with a large enough effect; an effect the other way counts as inactive or inconclusive)
Method in brief: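 HepG2 cells, 900/well, treated with compound plus LipidTOX Red for 24 h at 37 C; amiodarone positive and DMSO negative controls. Fixed with paraformaldehyde/Hoechst, then high-content imaging scored LipidTOX pit count and integrated intensity per well and per cell.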

[13] = qHTS assay to identify small molecule HDAC inhibitors (AID 1259364); note: top concentration of the series differs between compounds; nearly all actives have a fitted effect of over 45% in size
Method in brief: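 Homogeneous cell-based luminescent assay of endogenous class I/II HDAC activity; HCT-116 cells, 2 h compound exposure, 30 min HDAC-Glo development at RT.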

[14] = qHTS assay to identify small molecule HDAC inhibitors - cell viability counter screen (AID 1259365)
Method in brief: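 Cytotoxicity was gauged in wild-type HCT-116 cells after a brief 2hr treatment with DMSO-dissolved compounds at 37C and 5% CO2, using CellTiter-Glo luminescence developed for 30min at room temperature.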

[15] = qHTS assay to identify small molecule agonists of the sonic hedgehog signaling (Shh) pathway - cell viability counter screen (AID 1259366); note: nearly all actives have a fitted effect of over 50% in size; note: potency is the fitted concentration of half-maximal effect
Method in brief: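 Stable Gli1-Luc NIH/3T3 clone, 2,000 cells/well. Compound exposure 24hr at 37C. Read-out: CellTiter-Fluor fluorescence.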

[16] = qHTS assay to identify small molecule antagonists of the sonic hedgehog signaling (Shh) pathway - cell viability counter screen (AID 1259367); note: nearly all actives have a fitted effect of over 55% in size; note: potency is the fitted concentration of half-maximal effect
Method in brief: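 NIH/3T3-derived Gli1-Luc reporter cells, 2,000/well, plated 4 hr before compound addition, then stimulated with conditioned medium for 24 hr at 37C. Viability measured in the same wells by CellTiter-Fluor fluorescence, reagent added at 23 hr for 1 hr.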

[17] = qHTS assay to identify small molecule agonists of the sonic hedgehog signaling (Shh) pathway (AID 1259368; calls by dose curve;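 note: NIH/3T3-derived 3T3Gli1-Luc cells carrying a stable Gli1-driven firefly luciferase reporter; series mostly up to about 92 µM; nearly all actives have a fitted effect of over 15% in size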)
Method in brief: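 Steps: seed 3T3 Gli1-Luc cells, incubate 4 hr at 37 C, pin-transfer compounds in DMSO alongside a positive control, incubate 24 hr, add luciferase detection reagent, wait 30 min at room temperature, read luminescence.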

[18] = A CellTox Green Cytotoxicity Assay to monitor cytotoxicity in HepG2 cells - 0 hour (AID 1224882); note: nearly all actives have a fitted effect of over 35% in size
Method in brief: as §2

[19] = target: Androgen receptor (Homo sapiens) (UniProt P10275); assay: qHTS assay to identify small molecule antagonists of the androgen receptor (AR) signaling pathway using the MDA cell line in the presence of 0.5 nM R1881 (AID 1259243); note: nearly all actives have a fitted effect of over 50% in size; note: potency is the fitted concentration of half-maximal effect
Androgen receptor (Homo sapiens), sequence (P10275 whole entry, looked up): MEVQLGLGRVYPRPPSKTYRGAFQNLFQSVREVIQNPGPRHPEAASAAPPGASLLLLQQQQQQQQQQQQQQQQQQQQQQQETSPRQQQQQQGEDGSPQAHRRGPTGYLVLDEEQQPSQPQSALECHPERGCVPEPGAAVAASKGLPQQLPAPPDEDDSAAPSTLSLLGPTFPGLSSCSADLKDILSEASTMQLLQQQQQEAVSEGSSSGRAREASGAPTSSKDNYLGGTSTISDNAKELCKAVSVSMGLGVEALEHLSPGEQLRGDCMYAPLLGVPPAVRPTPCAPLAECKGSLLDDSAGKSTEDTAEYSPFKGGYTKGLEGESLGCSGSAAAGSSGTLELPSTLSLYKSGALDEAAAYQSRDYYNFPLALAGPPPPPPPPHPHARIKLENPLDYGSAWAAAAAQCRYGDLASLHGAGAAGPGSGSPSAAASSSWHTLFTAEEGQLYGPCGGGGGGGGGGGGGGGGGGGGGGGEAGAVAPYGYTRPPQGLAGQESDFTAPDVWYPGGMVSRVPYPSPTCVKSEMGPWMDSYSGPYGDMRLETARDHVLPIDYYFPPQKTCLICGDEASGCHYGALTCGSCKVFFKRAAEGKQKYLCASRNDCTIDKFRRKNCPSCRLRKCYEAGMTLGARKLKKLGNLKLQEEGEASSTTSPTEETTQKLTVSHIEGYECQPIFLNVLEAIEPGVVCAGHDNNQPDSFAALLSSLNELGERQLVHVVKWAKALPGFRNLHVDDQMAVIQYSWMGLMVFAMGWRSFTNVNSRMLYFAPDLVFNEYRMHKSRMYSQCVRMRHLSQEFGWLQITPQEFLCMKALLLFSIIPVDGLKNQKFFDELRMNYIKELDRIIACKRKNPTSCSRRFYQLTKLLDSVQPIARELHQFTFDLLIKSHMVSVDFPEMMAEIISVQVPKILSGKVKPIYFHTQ
Method in brief: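 Steps: seed MDA-kb2 cells, incubate 5 hr at 37C; pin-transfer compounds in DMSO; add R1881 to 0.5 nM final; incubate 16 hr; add ONE-Glo, wait 30 min at room temperature; read luminescence.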

[20] = target: Estrogen receptor (Homo sapiens) (UniProt P03372); assay: qHTS assay to identify small molecule antagonists of the estrogen receptor alpha (ER-alpha) signaling pathway using the BG1 cell line in the presence of 0.1 nM 17-beta-estradiol (AID 1259244); note: nearly all actives have a fitted effect of over 50% in size; note: potency is the fitted concentration of half-maximal effect
Estrogen receptor (Homo sapiens), sequence (P03372 whole entry, looked up): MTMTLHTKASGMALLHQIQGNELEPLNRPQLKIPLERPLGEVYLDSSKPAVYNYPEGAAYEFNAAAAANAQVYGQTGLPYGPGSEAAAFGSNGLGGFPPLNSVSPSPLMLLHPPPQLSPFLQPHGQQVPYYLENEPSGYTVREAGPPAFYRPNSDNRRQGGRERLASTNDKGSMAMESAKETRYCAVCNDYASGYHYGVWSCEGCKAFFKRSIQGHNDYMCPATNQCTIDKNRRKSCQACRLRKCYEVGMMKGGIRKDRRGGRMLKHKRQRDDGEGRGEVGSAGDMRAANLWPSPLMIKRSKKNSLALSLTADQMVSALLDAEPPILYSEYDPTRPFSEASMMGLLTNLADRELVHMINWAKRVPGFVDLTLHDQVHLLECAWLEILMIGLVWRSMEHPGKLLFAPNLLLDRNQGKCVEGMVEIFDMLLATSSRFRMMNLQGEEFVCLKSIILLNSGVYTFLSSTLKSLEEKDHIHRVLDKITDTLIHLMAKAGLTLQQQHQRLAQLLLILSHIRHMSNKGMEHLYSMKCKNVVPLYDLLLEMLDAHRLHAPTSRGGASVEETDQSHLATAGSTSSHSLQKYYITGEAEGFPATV
Method in brief: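 After 5 days in hormone-depleted medium (charcoal-stripped serum, no phenol red), VM7Luc4E2 cells were seeded, incubated 24 h, then co-treated with compound and 0.1 nM (final) estradiol for 22 h before luminescence detection.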

In the case of `O=C(O)c1ccc(-n2nc(-c3ccccc3O)nc2-c2ccccc2O)cc1`, the Potency [1] was “inactive”, the Potency [2] was “inactive” and the Potency [3] was “inactive”. For the same compound, the Potency [4] was “inactive”, the Potency [5] was “inactive” and the Potency [6] was “inactive”. The Potency [7] was “inactive”, the Potency [8] was “inactive” and the Potency [9] was “inactive”. The Potency [10] was “inactive”, the Potency [11] was “inactive” and the PLD induction [12] was -4.07% [at 1.53 µM]. The Potency [13] was “inactive”, the Potency [14] was “inactive” and the Potency [15] was “inactive”. The Potency [16] was “inactive” and the outcome [17] was “inactive”.

With `O=C1CCCCCCCCCCCC(=O)OCCO1` the Potency [18] was “inactive”, the Potency [4] was “inactive” and the Potency [5] was “inactive”. For the same compound, the Potency [6] was “inactive”, the Potency [8] was “inactive” and the Potency [9] was “inactive”. The Potency [10] was “inactive”, the Potency [11] was “inactive” and the Potency [19] was “inactive”. The Potency [20] was “inactive”, the Potency [13] was “inactive” and the Potency [14] was “inactive”. The Potency [15] was “inactive”, the Potency [16] was “inactive” and the outcome [17] was “inactive”.

In the case of `CCN(CC)CCNc1ccc(CNC=O)c2sc3ccc(OC)cc3c(=O)c12`, the Potency [1] was “inactive”, the Potency [18] was “inactive” and the Potency [4] was 21.9 µM (active). The Potency [5] was 19.5 µM (active), the Potency [6] was 34.7 µM (active) and the Potency [7] was “inactive”. The Potency [9] was “inactive”, the Potency [10] was 4.33 µM (active) and the Potency [20] was “inactive”. For the same compound, the Potency [13] was “inactive”, the Potency [14] was “inactive” and the Potency [15] was “inactive”. For the same compound, the Potency [16] was “inactive”.

With `OCc1cc(C(O)CNCCCCCCOCCCCc2ccccc2)ccc1O` (stereo unspecified) the Potency [18] was “inactive”, the Potency [2] was 23.9 µM (active) and the Potency [3] was “inactive”. The Potency [5] was 19 µM (active), the Potency [8] was “inactive” and the Potency [9] was “inactive”. The Potency [20] was “inactive”, the Potency [15] was 3.76 µM (active) and the Potency [16] was 4.73 µM (active). The outcome [17] was “inactive”.

In the case of `CCOC(=O)COC(=O)c1cc(Oc2ccc(C(F)(F)F)cc2Cl)ccc1[N+](=O)[O-]`, the Potency [18] was “inactive”, the Potency [2] was “inactive” and the Potency [3] was “inactive”. The Potency [4] was “inactive”, the Potency [6] was 49 µM (active) and the Potency [7] was “inactive”. For the same compound, the Potency [8] was “inactive”, the Potency [9] was “inactive” and the Potency [10] was “inactive”. The Potency [11] was “inactive”, the Potency [14] was “inactive” and the Potency [15] was “inactive”. The Potency [16] was “inactive” and the outcome [17] was “inactive”.

For `COc1cc(C(=O)OCCCN2CCCN(CCCOC(=O)c3cc(OC)c(OC)c(OC)c3)CC2)cc(OC)c1OC`, the Potency [18] was “inactive”, the Potency [2] was 21.3 µM (active) and the Potency [3] was “inactive”. For the same compound, the Potency [4] was “inactive”, the Potency [5] was 8.49 µM (active) and the Potency [6] was 9.52 µM (active). The Potency [8] was “inactive”, the Potency [9] was “inactive” and the Potency [11] was “inactive”. For the same compound, the Potency [20] was 13.3 µM (active), the Potency [12] was “inactive” and the Potency [13] was “inactive”. For the same compound, the Potency [14] was “inactive”, the Potency [16] was 10.6 µM (active) and the outcome [17] was “inactive”.

For `CCOC(=O)C1=C[C@]2(CC)CCCN3CCc4c(n1c1ccccc41)[C@@H]32`, the Potency [1] was “inactive”, the Potency [18] was “inactive” and the Potency [4] was “inactive”. For the same compound, the Potency [5] was “inactive”, the Potency [6] was “inactive” and the Potency [7] was “inactive”. The Potency [9] was “inactive”, the Potency [10] was “inactive” and the Potency [11] was “inactive”. For the same compound, the Potency [20] was “inactive”, the Potency [12] was “inactive” and the Potency [13] was “inactive”. For the same compound, the Potency [15] was “inactive”, the Potency [16] was “inactive” and the outcome [17] was “inactive”.

With `CCC(C)c1cc(C(C)(C)C)c(O)c(C(C)(C)C)c1` (stereo unspecified) the Potency [18] was “inactive”, the Potency [2] was “inactive” and the Potency [4] was “inactive”. For the same compound, the Potency [5] was “inactive”, the Potency [6] was “inactive” and the Potency [8] was “inactive”. For the same compound, the Potency [9] was “inactive”, the Potency [11] was “inactive” and the Potency [13] was “inactive”. For the same compound, the Potency [14] was “inactive”, the Potency [15] was “inactive” and the Potency [16] was “inactive”. For the same compound, the outcome [17] was “inactive”.

In the case of `C=CC(=O)OCCOCCOC(=O)C=C`, the Potency [18] was “inactive”, the Potency [2] was 49.2 µM (active) and the Potency [3] was “inactive”. For the same compound, the Potency [5] was 31 µM (active), the Potency [6] was “inactive” and the Potency [8] was “inactive”. For the same compound, the Potency [9] was “inactive”, the Potency [14] was “inactive” and the Potency [16] was 27.4 µM (active). The outcome [17] was “inactive”.

In the case of `Cc1cccc(C)c1OCC(=O)N[C@@H](Cc1ccccc1)[C@@H](O)C[C@H](Cc1ccccc1)NC(=O)[C@H](C(C)C)N1CCCNC1=O`, the Potency [18] was “inactive”, the Potency [2] was “inactive” and the Potency [3] was “inactive”. The Potency [4] was “inactive”, the Potency [5] was 23.9 µM (active) and the Potency [8] was “inactive”. The Potency [9] was “inactive”, the Potency [11] was “inactive” and the Potency [19] was 23.7 µM (active). For the same compound, the Potency [13] was “inactive”, the Potency [16] was 23.7 µM (active) and the outcome [17] was “inactive”.

In the case of `CN1CCC(N(Cc2cccs2)c2ccccc2)CC1`, the Potency [1] was 21.3 µM (active), the Potency [2] was 21.3 µM (active) and the Potency [4] was “inactive”. The Potency [5] was “inactive”, the Potency [6] was “inactive” and the Potency [7] was 19 µM (active). The Potency [8] was “inactive”, the Potency [10] was “inactive” and the Potency [11] was “inactive”. For the same compound, the Potency [20] was “inactive”, the Potency [13] was “inactive” and the Potency [14] was “inactive”. For the same compound, the Potency [15] was “inactive” and the outcome [17] was “inactive”.

In the case of `CCOC(=O)Cc1cccc2ccccc12`, the Potency [1] was “inactive”, the Potency [2] was 21.9 µM (active) and the Potency [3] was “inactive”. For the same compound, the Potency [4] was “inactive”, the Potency [5] was “inactive” and the Potency [6] was “inactive”. The Potency [7] was “inactive”, the Potency [10] was “inactive” and the Potency [20] was “inactive”. For the same compound, the Potency [14] was “inactive”, the Potency [15] was “inactive” and the Potency [16] was “inactive”. For the same compound, the outcome [17] was “inactive”.

From PubChem BioAssay (Tox21)
